# From PubChem BioAssay AID1159580 (chemical genetic matrix, 2015)
# The whole screen tested about 5,500 compounds, of which about 2,000 (36%) were called active. Inconclusive results (about 18%) are left out. The list shows a part of the results. Values without a mark were called inactive. No stated cut-off is given here; in the data, active means normalized growth mostly below about 0.91 (no sharp cut-off); inconclusive means no clear call, values can overlap the other calls; inactive means mostly above about 0.92.
# Test: chemical genetic growth profiling, strain panel (AID 1159580);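 further: tested at 20 µM; growth read once vehicle control cultures reached saturation at 30 °C; 1 = growth at the plate median or of vehicle wells; lower values mean less growth of the strain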
# Details: S. cerevisiae deletion strains, growth OD
# [1] = locus YAR019C, strain CDC15, active compounds read low
# [2] = locus YBL105C, strain PKC1, active compounds read low
# [3] = locus YBR135W, strain CKS1, active compounds read low
# [4] = locus YBR136W, strain MEC1, active compounds read low
# [5] = locus YBR160W, strain CDC28, active compounds read low
# [6] = locus YDL017W, strain CDC7, active compounds read low
# [7] = locus YDL028C, strain MPS1, active compounds read low
# [8] = locus YDL101C, strain DUN1, active compounds read low
# [9] = locus YDL108W, strain KIN28, active compounds read low
# [10] = locus YDL132W, strain cdc53, active compounds read low
# [11] = locus YDL214C, strain PRR2, active compounds read low
# [12] = locus YDR052C, strain DBF4, active compounds read low
# [13] = locus YDR054C, strain cdc34, active compounds read low
# [14] = locus YDR226W, strain ADK1, active compounds read low
# [15] = locus YDR477W, strain SNF1, active compounds read low
# [16] = locus YER123W, strain YCK3, active compounds read low
# [17] = locus YER133W, strain GLC7, active compounds read low
# [18] = locus YFL009W, strain cdc4, active compounds read low
# [19] = locus YFL029C, strain CAK1, active compounds read low
# [20] = locus YFR003C, strain YPI1, active compounds read low
# [21] = locus YFR019W, strain FAB1, active compounds read low
# [22] = locus YFR028C, strain CDC14, active compounds read low
# [23] = locus YGR040W, strain KSS1, active compounds read low
# [24] = locus YGR052W, strain FMP48, active compounds read low
# [25] = locus YGR092W, strain DBF2, active compounds read low
# [26] = locus YHR030C, strain SLT2, active compounds read low
# [27] = locus YHR079C, strain IRE1, active compounds read low
# [28] = locus YHR082C, strain KSP1, active compounds read low
# [29] = locus YHR205W, strain SCH9, active compounds read low
# [30] = locus YIL147C, strain SLN1, active compounds read low
# [31] = locus YJL095W, strain BCK1, active compounds read low
# [32] = locus YJL128C, strain PBS2, active compounds read low
# [33] = locus YJL157C, strain FAR1, active compounds read low
# [34] = locus YJR016C, strain ILV3, active compounds read low
# [35] = locus YJR066W, strain TOR1 (second series), active compounds read low
# [36] = locus YJR066W, strain TOR1, active compounds read low
# [37] = locus YKL048C, strain ELM1, active compounds read low
# [38] = locus YKL067W, strain YNK1, active compounds read low
# [39] = locus YKL101W, strain HSL1, active compounds read low
# [40] = locus YKL193C, strain SDS22, active compounds read low
# [41] = locus YKL203C, strain TOR2, active compounds read low
# [42] = locus YLR113W, strain HOG1, active compounds read low
# [43] = locus YLR133W, strain CKI1, active compounds read low
# [44] = locus YLR403W, strain SFP1, active compounds read low
# [45] = locus YML070W, strain DAK1, active compounds read low
# [46] = locus YMR001C, strain CDC5, active compounds read low
# [47] = locus YMR205C, strain PFK2 (second series), active compounds read low
# [48] = locus YMR277W, strain FCP1, active compounds read low
# [49] = locus YNL006W, strain LST8, active compounds read low
# [50] = locus YNL020C, strain ARK1, active compounds read low
# [51] = locus YNL161W, strain CBK1, active compounds read low
# [52] = locus YNL183C, strain NPR1, active compounds read low
# [53] = locus YNL207W, strain RIO2, active compounds read low
# [54] = locus YNL222W, strain SSU72, active compounds read low
# [55] = locus YNL307C, strain MCK1 (second series), active compounds read low
# [56] = locus YOL078W, strain AVO1, active compounds read low
# [57] = locus YOL136C, strain PFK27, active compounds read low
# [58] = locus YOR061W, strain CKA2, active compounds read low
# [59] = locus YOR119C, strain RIO1, active compounds read low
# [60] = locus YOR231W, strain MKK1, active compounds read low
# [61] = locus YOR329C, strain SCD5, active compounds read low
# [62] = locus YPL031C, strain PHO85, active compounds read low
# [63] = locus YPL153C, strain RAD53, active compounds read low
# [64] = locus YPL204W, strain HRR25, active compounds read low
# [65] = locus YPL209C, strain IPL1, active compounds read low
# [66] = locus YPL256C, strain CLN2, active compounds read low
# [67] = locus YPR025C, strain CCL1, active compounds read low
# [68] = locus YPR106W, strain ISR1, active compounds read low
# [69] = locus YPR111W, strain DBF20, active compounds read low
# [70] = strain NNK1, active compounds read low
# [71] = strain TSCII, active compounds read low
structure (smiles),measurement,setting,value
COc1ccc(-c2cc(NS(=O)(=O)c3cccc(F)c3)n(-c3ccc(Cl)c(Cl)c3)n2)cc1,normalized growth,[1],0.961
same,normalized growth,[2],0.971
same,normalized growth,[3],0.977
same,normalized growth,[4],0.965
same,normalized growth,[5],0.963
same,normalized growth,[6],0.97
same,normalized growth,[7],0.945
same,normalized growth,[8],0.979
same,normalized growth,[9],0.975
same,normalized growth,[10],0.977
same,normalized growth,[11],0.92
same,normalized growth,[12],0.984
same,normalized growth,[13],0.966
same,normalized growth,[14],0.961
same,normalized growth,[15],0.903
same,normalized growth,[16],0.908
same,normalized growth,[17],0.94
same,normalized growth,[18],0.947
same,normalized growth,[19],0.961
same,normalized growth,[20],0.98
same,normalized growth,[21],0.931
same,normalized growth,[22],0.965
same,normalized growth,[23],0.894
same,normalized growth,[24],0.954
same,normalized growth,[25],0.838
same,normalized growth,[26],0.635 (active)
same,normalized growth,[27],0.888
same,normalized growth,[28],0.873
same,normalized growth,[29],0.856
same,normalized growth,[30],0.959
same,normalized growth,[31],0.888
same,normalized growth,[32],0.921
same,normalized growth,[33],0.939
same,normalized growth,[34],0.972
same,normalized growth,[35],0.922
same,normalized growth,[36],0.87
same,normalized growth,[37],0.929
same,normalized growth,[38],0.91
same,normalized growth,[39],0.87
same,normalized growth,[40],0.968
same,normalized growth,[41],0.995
same,normalized growth,[42],0.811 (active)
same,normalized growth,[43],0.912
same,normalized growth,[44],0.924
same,normalized growth,[45],0.906
same,normalized growth,[46],0.956
same,normalized growth,[47],0.937
same,normalized growth,[48],0.947
same,normalized growth,[49],0.966
same,normalized growth,[50],0.89
same,normalized growth,[51],0.971
same,normalized growth,[52],0.956
same,normalized growth,[53],0.973
same,normalized growth,[54],0.958
same,normalized growth,[55],0.839
same,normalized growth,[56],0.976
same,normalized growth,[57],0.887
same,normalized growth,[58],0.87
same,normalized growth,[59],0.944
same,normalized growth,[60],0.873
same,normalized growth,[61],0.967
same,normalized growth,[62],0.913
same,normalized growth,[63],0.915
same,normalized growth,[64],0.905
same,normalized growth,[65],0.97
same,normalized growth,[66],0.828 (active)
same,normalized growth,[67],0.966
same,normalized growth,[68],0.963
same,normalized growth,[69],0.942
same,normalized growth,[70],0.961
same,normalized growth,[71],0.962
O=S(=O)(Nc1ccc(-n2nc(C(F)(F)F)cc2-c2cccs2)cc1)c1ccc(F)cc1,normalized growth,[1],0.993
same,normalized growth,[2],0.979
same,normalized growth,[3],0.997
same,normalized growth,[4],0.991
same,normalized growth,[5],0.998
same,normalized growth,[6],0.99
same,normalized growth,[7],0.995
same,normalized growth,[8],0.993
same,normalized growth,[9],1
same,normalized growth,[10],0.989
same,normalized growth,[11],0.986
same,normalized growth,[12],0.98
same,normalized growth,[13],0.982
same,normalized growth,[14],0.996
same,normalized growth,[15],0.991
same,normalized growth,[16],0.979
same,normalized growth,[17],0.973
same,normalized growth,[18],0.991
same,normalized growth,[19],0.994
same,normalized growth,[20],0.99
same,normalized growth,[21],0.985
same,normalized growth,[22],0.997
same,normalized growth,[23],0.987
same,normalized growth,[24],1.04
same,normalized growth,[25],0.99
same,normalized growth,[26],1.01
same,normalized growth,[27],0.993
same,normalized growth,[28],1.06
same,normalized growth,[29],0.983
same,normalized growth,[30],0.99
same,normalized growth,[31],1.04
same,normalized growth,[32],0.951
same,normalized growth,[33],0.979
same,normalized growth,[34],0.999
same,normalized growth,[35],0.956
same,normalized growth,[36],1.04
same,normalized growth,[37],0.991
same,normalized growth,[38],0.991
same,normalized growth,[39],0.995
same,normalized growth,[40],0.986
same,normalized growth,[41],1.04
same,normalized growth,[42],0.938
same,normalized growth,[43],0.983
same,normalized growth,[44],0.972
same,normalized growth,[45],0.992
same,normalized growth,[46],0.989
same,normalized growth,[47],0.995
same,normalized growth,[48],0.992
same,normalized growth,[49],0.991
same,normalized growth,[50],0.987
same,normalized growth,[51],0.989
same,normalized growth,[52],1.02
same,normalized growth,[53],0.993
same,normalized growth,[54],0.99
same,normalized growth,[55],0.996
same,normalized growth,[56],0.994
same,normalized growth,[57],0.973
same,normalized growth,[58],0.998
same,normalized growth,[59],1.05
same,normalized growth,[60],0.974
same,normalized growth,[61],0.988
same,normalized growth,[62],0.986
same,normalized growth,[63],0.997
same,normalized growth,[64],0.966
same,normalized growth,[65],0.988
same,normalized growth,[66],0.94
same,normalized growth,[67],0.993
same,normalized growth,[68],0.978
same,normalized growth,[69],0.974
same,normalized growth,[70],0.975
same,normalized growth,[71],0.995
